{"source": "ChEMBL document CHEMBL3988442", "about": "“University of Dundee, Small-Polar-MMV Screening Library” (2021)", "note": "Hit rate of the full screen: of about 38,000 compounds, about 1,200 (3.2%) showed an effect of 50% or more. The median lay at about -58%. The full list was thinned out, with strong results kept by preference.", "data": [{"tested_on": "Plasmodium falciparum", "experiment": "Calibr Malaria Delayed Death Assay SOP", "format": "functional, organism-based", "parameters": "scale not given: in the data most compounds retested in dose-response had high values", "settings": "concentration 4.99e-06 (unit not given; other assays of the set use mol/L)", "units": {"Percent Effect": "%"}, "values": [{"smiles": "COc1ccccc1CC(C)CC(=O)NC(C)C", "note": "(stereo not given)", "Percent Effect": -116.6}, {"smiles": "O=C(NCCC1CCN(CC(F)(F)F)CC1)C1CCCO1", "note": "(stereo not given)", "Percent Effect": -133.7}, {"smiles": "CCc1cc(NCCc2cc(F)cc(F)c2)n2nccc2n1", "Percent Effect": -125.8}, {"smiles": "Cc1csc2ncc(-c3ccnc(N4CCC[C@@H]4CO)n3)c(=O)n12", "Percent Effect": -191.9}, {"smiles": "Cc1cc(C)n(CC(C)NCCn2nc(C)c(Cl)c2C)n1", "note": "(stereo not given)", "Percent Effect": -54.04}, {"smiles": "CN1CCC(CNC(=O)c2cccc(CN3CCCCCC3)c2)C1", "note": "(stereo not given)", "Percent Effect": -131.1}, {"smiles": "CC(O)CN1CCC(CN(C)Cc2cc(F)cc3cccnc23)CC1", "note": "(stereo not given)", "Percent Effect": 86.77}, {"smiles": "COCCN(Cc1cccs1)c1nc(CCN)nc2ccccc12", "Percent Effect": 61.62}, {"smiles": "Cc1n[nH]cc1CNC1(c2ccc(Br)cc2)CC1", "Percent Effect": 18.93}, {"smiles": "Cc1ccccc1SCC(=O)NC1CCC(O)CC1", "note": "(stereo not given)", "Percent Effect": -39.35}, {"smiles": "CN(C)c1nc(NCCc2cnccn2)ncc1F", "Percent Effect": -28.24}, {"smiles": "CN1CCC(CCNC(=O)N2CCN(Cc3ccon3)CC2)CC1", "Percent Effect": -51.38}, {"smiles": "O=S1(=O)CCCN(Cc2ccccc2OCC(F)(F)F)CC1", "Percent Effect": -23.25}, {"smiles": "O=C(NC1CCCC1)C1Cc2nc(-c3ccsc3)sc2N1CC1CC1", "note": "(stereo not given)", "Percent Effect": -48.35}, {"smiles": "Cc1ccc(CCN[C@@H]2c3ccccc3C3(CCNCC3)[C@H]2O)s1", "Percent Effect": 87.27}, {"smiles": "Fc1ccc(CNCc2cc(Br)c3c(c2)OCO3)cc1", "Percent Effect": -20.04}, {"smiles": "O=C1NC(c2ccccc2)=N[C@@]12CC[C@@H]1CN(Cc3ccoc3)C[C@@H]12", "Percent Effect": 57.5}, {"smiles": "CC(O)CN1CCN(Cc2cccc(C#N)c2)CC1", "note": "(stereo not given)", "Percent Effect": 12.6}, {"smiles": "COc1cccc(CNc2ccc(F)c(Cl)c2)c1O", "Percent Effect": -125.4}, {"smiles": "CC(C)N1C(=O)C2(CCN(C)CC2)c2cc(F)ccc21.Cl", "Percent Effect": -16.08}, {"smiles": "O=C1CC(c2ccc(F)cc2)c2cnn(C3CCCC3)c2N1", "note": "(stereo not given)", "Percent Effect": -115.7}, {"smiles": "NC(=O)CCNCc1c(Cl)cccc1N1CCCC1", "Percent Effect": 65.52}, {"smiles": "CCc1nc(C)c(C(=O)N[C@@H]2c3ccccc3C[C@@H]2O)o1", "Percent Effect": -65.76}, {"smiles": "O=C(CCn1ccc2ccc(F)cc21)/N=c1\\[nH]nc(C2CCCO2)s1", "note": "(stereo not given)", "Percent Effect": -163.8}, {"smiles": "Fc1cccc(N2CCCC3(C2)CN(c2ncccn2)CCO3)c1.O=C(O)C(F)(F)F.O=C(O)C(F)(F)F", "note": "(stereo not given)", "Percent Effect": 69.94}, {"smiles": "CCn1c(CN(C)Cc2cnc(C)s2)nc2cc(F)ccc21", "Percent Effect": -16.92}, {"smiles": "Cc1ccccc1C(=O)N1CCO[C@H]2[C@H](OCCN(C)C)CC[C@@H]21.O=C(O)C(F)(F)F", "Percent Effect": -35.41}, {"smiles": "COCCCN(CCOC)C(=O)Nc1ccc(Br)cc1", "Percent Effect": -39.78}, {"smiles": "Cc1cccc(SC2CCN(C(=O)CCNS(C)(=O)=O)CC2)c1", "Percent Effect": -80.26}, {"smiles": "c1cc(CN2CCOCC3(CCN(C4CCOCC4)C3)C2)ccn1", "note": "(stereo not given)", "Percent Effect": -42.35}, {"smiles": "COc1ccccc1C1(CNc2nnc(C)c(C)c2C#N)CCOCC1", "Percent Effect": 0.02654}, {"smiles": "N[C@H]1CC[C@@H](Nc2nccc(CCC(F)(F)F)n2)CC1", "Percent Effect": 50.03}, {"smiles": "Cc1n[nH]cc1CNCc1ccnc(OCC(F)(F)F)c1.Cl", "Percent Effect": -70.94}, {"smiles": "CCN1CCC(N2C[C@@H](C(=O)O)[C@H](c3cccc(OC)c3)C2)CC1", "Percent Effect": -103.5}, {"smiles": "CC(C)C(=O)NCC(=O)N(C)C1CCCN(C2Cc3ccccc3C2)C1", "note": "(stereo not given)", "Percent Effect": -100.1}, {"smiles": "CN1CCN(S(=O)(=O)c2cccc(C#N)c2)c2ccc(F)cc21", "Percent Effect": -39.03}, {"smiles": "Cc1nc2c(c(N(C)Cc3ccccc3-n3cccn3)n1)CCNCC2", "Percent Effect": -7.146}, {"smiles": "CN(C)c1ncc(CNC(=O)Nc2ccccc2F)n1C", "Percent Effect": -31.3}, {"smiles": "COc1cc(CNC(C)Cn2ccnc2)cc2c1OCO2.Cl", "note": "(stereo not given)", "Percent Effect": -50.32}, {"smiles": "O=C(CCc1ccco1)N1CCC(Oc2ccccc2)(C(=O)O)CC1", "Percent Effect": -48.84}, {"smiles": "O=C(Cc1ccncc1)N1CCC2(CC1)CC(c1ccccc1)CO2.O=C(O)C(F)(F)F", "note": "(stereo not given)", "Percent Effect": -32.94}, {"smiles": "NC1(C(=O)NCC2CCCN(Cc3cccc4nonc34)C2)CCC1", "note": "(stereo not given)", "Percent Effect": 38.45}, {"smiles": "C[C@]1(O)CN(Cc2ncccc2F)CC[C@@H]1Oc1cccc(F)c1", "Percent Effect": -43.28}, {"smiles": "Cc1ccc(CN(C)C(=O)c2n[nH]c(N)c2-c2ccccc2)o1", "Percent Effect": -66.55}, {"smiles": "O=C(CCN1CCCC1C1CCCCC1)N1CCc2sccc2C1", "note": "(stereo not given)", "Percent Effect": 58.84}, {"smiles": "c1ccc(CCCN2CCOC(Cn3cccn3)C2)cc1", "note": "(stereo not given)", "Percent Effect": -23.01}, {"smiles": "c1cc(-c2n[nH]cc2-c2ccnc(N3CCCC3)n2)ccn1", "Percent Effect": 80.23}, {"smiles": "Cc1cccc(CNC(CN2CCN(C)CC2)c2ccccc2)c1", "note": "(stereo not given)", "Percent Effect": 83.13}, {"smiles": "Cc1cc(C)n(C2CN(CC(=O)N(C)Cc3ccc(C)o3)C2)n1", "Percent Effect": -1.347}, {"smiles": "Cc1cc(C[C@@H]2CCC[C@H]2NCc2ccccc2C)on1.O=C(O)CC(O)(CC(=O)O)C(=O)O", "Percent Effect": 63.44}, {"smiles": "COCCNC(=O)NCc1cccc(-n2ccnc2)c1", "Percent Effect": -31.59}, {"smiles": "COc1ccc(C(C)NCc2cscn2)cc1Cn1cccn1", "note": "(stereo not given)", "Percent Effect": 71.39}, {"smiles": "O=C(Nc1cccnc1)N(Cc1ccccc1)C1CC1", "Percent Effect": -66.01}, {"smiles": "CN1CCN(Cc2ccccc2CNC(=O)c2ccc(Br)cc2F)CC1", "Percent Effect": 47.71}, {"smiles": "O=C(NCc1ncc[nH]1)c1c(F)cccc1I", "Percent Effect": -135.9}, {"smiles": "CCN1CCc2nc(N3CCOCC3)nc(NC(C)C)c2C1", "Percent Effect": 12.6}, {"smiles": "Cc1ccc(C)c(-n2ncc(C(=O)NCC3COC(C)(C)O3)c2N)c1", "note": "(stereo not given)", "Percent Effect": -97.45}, {"smiles": "O=C(Nc1ccccn1)C1CCN(Cc2cc3c(cc2O)OCO3)CC1", "Percent Effect": -119.6}, {"smiles": "COCC1CC2(CCN(C(=O)c3ccccc3C)CC2)CN1C(C)C.O=C(O)C(F)(F)F", "note": "(stereo not given)", "Percent Effect": -58.35}, {"smiles": "O=C(COc1cccc2c1CCC2=O)NCCOc1ccccc1", "Percent Effect": -101.5}, {"smiles": "CN(C)c1ccccc1CN1CCCCC1CNS(C)(=O)=O", "note": "(stereo not given)", "Percent Effect": 58.92}, {"smiles": "COc1ccccc1N1CCC(NCc2c(C)noc2C)C1", "note": "(stereo not given)", "Percent Effect": 24.81}, {"smiles": "CCN(CCN1CCOCC1)C(=O)c1cccnc1", "Percent Effect": -63.54}, {"smiles": "Cc1cccc(S(=O)(=O)N2Cc3nccn3CC(CN(C)C)C2)c1", "note": "(stereo not given)", "Percent Effect": 1.767}, {"smiles": "COc1ccc(CNc2nc(C3CC3)nc3c(C)nn(C)c23)cc1", "Percent Effect": 25.99}, {"smiles": "O=C(CCc1nnc2ccccn2c1=O)NCc1ccco1", "Percent Effect": -46.43}, {"smiles": "CCOC(=O)CSc1nnc(C(N)CC(C)C)o1.Cl", "note": "(stereo not given)", "Percent Effect": -109.2}, {"smiles": "O=C(O)C(F)(F)F.O=C(c1cnccn1)N1C[C@@H](OCc2ccncc2)[C@@H]2OCCC[C@@H]21", "Percent Effect": -88.13}, {"smiles": "CCC(C)[C@H](N)c1nnc(SCC(=O)Nc2ccc(C)cc2C)o1.Cl", "note": "(stereo not given in full)", "Percent Effect": -23.34}, {"smiles": "CN1CCO[C@@H]2CN(S(=O)(=O)c3ccccc3)C[C@@H]2C1.O=C(O)C(F)(F)F", "Percent Effect": -22.42}, {"smiles": "OC(CNC1CCOCC1)c1ccc(Cl)c(F)c1", "note": "(stereo not given)", "Percent Effect": 49.48}, {"smiles": "N#CCCN(Cc1ccccn1)C(=O)c1cccc(CN2CCCC2)c1", "Percent Effect": -57.26}, {"smiles": "CC(Cn1cccn1)NCCCc1nc(-c2cccs2)no1", "note": "(stereo not given)", "Percent Effect": 66.81}, {"smiles": "O=C(c1ccccc1)N1CC[C@H]2C[C@H](c3nccs3)O[C@@H]2C1", "Percent Effect": -4.41}, {"smiles": "CCOCCOC(C)C(=O)Nc1ccnn1-c1ccccc1C", "note": "(stereo not given)", "Percent Effect": -67.54}, {"smiles": "O=C(O)C(F)(F)F.O=C(c1ccoc1)N1CCOCC2(CCN(C3CCOCC3)C2)C1", "note": "(stereo not given)", "Percent Effect": -39.42}, {"smiles": "CNc1cc(C)nc(N2C[C@H](NC(=O)C3CCOCC3)[C@@H](C3CC3)C2)n1", "Percent Effect": -47.54}, {"smiles": "O=C(c1cccs1)N1CC[C@H](O)[C@@H]1Cc1ccccc1", "Percent Effect": -5.522}, {"smiles": "CC(C)n1c2ccccc2c2c1cc(C(=O)NC1CC1)n2C(=O)N(C)C", "Percent Effect": -14.52}, {"smiles": "CC1CCCN(CCCNC(=O)Cc2csc(-c3ccoc3)n2)C1", "note": "(stereo not given)", "Percent Effect": 9.027}, {"smiles": "CC[C@H](C)[C@H](NC(=O)c1cccc(-n2cnnn2)c1)C(=O)OC", "Percent Effect": -118.3}, {"smiles": "Fc1ccccc1Sc1ccccc1CNC1=NCCN1.I", "Percent Effect": 76.79}, {"smiles": "Cc1ccc(CN2CCC3(CC2)CCN(Cc2ccco2)CC3)cc1.O=C(O)C(F)(F)F.O=C(O)C(F)(F)F", "Percent Effect": 91.42}, {"smiles": "COc1ccc(O[C@H]2COCCN(Cc3c[nH]c4ccccc34)C2)cc1", "Percent Effect": -21.41}, {"smiles": "Cc1ccc(N2CCCC(NCc3cnc(C)s3)C2)nn1", "note": "(stereo not given)", "Percent Effect": -130.3}, {"smiles": "CCOCC1CN(S(=O)(=O)C2CC2)Cc2ncn(CC3CC3)c21", "note": "(stereo not given)", "Percent Effect": -12.84}, {"smiles": "CN(Cc1cc2cc(F)ccc2[nH]1)C(=O)C1CC(=O)N(C2CC2)C1", "note": "(stereo not given)", "Percent Effect": -1.915}, {"smiles": "CCS(=O)(=O)c1cccc(C(=O)Nc2cccc3c2C(=O)N(C)C3=O)c1", "Percent Effect": -74.2}, {"smiles": "O=C(O)C(F)(F)F.O=C(O)c1cc(NS(=O)(=O)c2ccc(Cl)s2)ccc1N1CCOCC1", "Percent Effect": -83.84}, {"smiles": "Cc1ccc(CN2C[C@@H]3CCCO[C@@H]3[C@H](N(C)Cc3ccco3)C2)s1.O=C(O)C(F)(F)F.O=C(O)C(F)(F)F", "Percent Effect": 73.4}, {"smiles": "Cc1[nH]c(=O)[nH]c(=O)c1CN1CCCC(CCc2ccccc2F)C1", "note": "(stereo not given)", "Percent Effect": -31.73}, {"smiles": "Cc1c(CN2CC[C@@H](N3CCC(O)CC3)[C@H](O)C2)[nH]c2ccc(Cl)cc12", "Percent Effect": 53.46}, {"smiles": "COc1cccc(CSc2nnc(C)n2CC(N)=O)c1", "Percent Effect": -57.97}, {"smiles": "CC(=O)NCCN1CCC(c2cccs2)CC1", "Percent Effect": 2.442}, {"smiles": "Cc1cc(N2CCCC(N(C)C)C2)n2nccc2n1", "note": "(stereo not given)", "Percent Effect": -65.48}, {"smiles": "Cc1ccccc1C1(CNCc2cnc(N3CCOCC3)nc2)CC1", "Percent Effect": 50.04}, {"smiles": "Cc1cc(N2CCOCC2)ccc1NC(C)c1nc(C(C)C)no1", "note": "(stereo not given)", "Percent Effect": -4.816}, {"smiles": "CCn1nc2c(cc1=O)CN(CCOc1ccccc1C#N)CC2", "Percent Effect": -106.3}, {"smiles": "COCC(=O)N1CCC2(CCN(Cc3ccc(C)cc3)CC2)CC1.O=C(O)C(F)(F)F", "Percent Effect": -23.78}, {"smiles": "CO[C@@H]1CCN(c2nnc(C)s2)C[C@@H]1Cc1ccccc1.O=C(O)C(F)(F)F", "Percent Effect": -42.62}]}]}
